# This excerpt belongs to a sample that is enriched for hits.
# Pf Dd2 growth: inhibitors of Plasmodium falciparum Dd2 growth | P. falciparum Dd2 growth, SYBR Green, 72 h | Potency, µM (series often up to 28.9 µM), for inactives: at the highest dose activity, negative = inhibition, most hits filed as inhibitors | 120,000 compounds, 4.3% hits; active = well fitted inhibition curve with a large enough effect;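 note: plate controls were DMSO vehicle for no effect and reference drug for full effect; nearly all actives have a fitted effect of over 65% in size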
#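 Readout: SYBR Green fluorescence, 485 nm excitation, 535 nm emission, after ~16 h lysis at 37C. Before that, Dd2-infected red cells (2.5% hematocrit) grew 72 h with compound, 29 uM top final concentration.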
# * marks the source's active call; other numbers are inactive results; i = inactive; [ ] = remark or other dose. Potency is the fitted concentration of half-maximal effect.
SMILES,Pf Dd2 growth
CS(=O)(=O)N1CC[C@@H]2C(=O)NCCCCCCN(Cc3ccncc3)[C@@H]2C1,-6%
CCc1cccc(NC(=O)CN2C(=O)NC3(CCC(C)CC3)C2=O)c1 (stereo not drawn),-17%
COc1ccc(NC(=O)c2ccc(-c3nc(CSc4ccccc4)c(C)o3)cc2)cc1OC,i
CCN(CC)c1cc(CCC(=O)N(C)CCc2ccncc2)ccn1,-14%
COc1ccc(-c2nc(C3CC(=O)N(c4ccc(F)cc4)C3)no2)cc1F (stereo not drawn),53%
Cc1ccc(C(=O)N2CCC(N3C(=O)C4(CCCC4)C3c3ccccc3)CC2)s1 (stereo not drawn),-38%
Cc1cccc(NC(=O)N2CCCC(CN3CCOCC3)CC2)c1 (stereo not drawn),i
O=C(CCc1c[nH]c2ccccc12)NC1CCCc2c1[nH]c1ccc(F)cc21 (stereo not drawn),i
Cc1noc(-c2cn(C3CCN(C(=O)COc4ccccc4)C3)nn2)n1 (stereo not drawn),i
Cc1ccc(-c2ncc(NC(=O)c3ccccc3C(F)(F)F)cn2)cc1,i
Cc1ccc(Cl)cc1Nc1nn2c(=O)c3ccc(C(=O)NC(C)c4ccccc4)cc3nc2s1 (stereo not drawn),7.9µM*
COC(=O)c1c(NC(=O)c2cccc(OC)c2)sc2c1CCC(C(C)(C)C)C2 (stereo not drawn),-4%
COc1cc(C(=O)NCCn2cccc2-c2nc(-c3ccccc3)no2)cc(OC)c1OC,-8%
COc1ccc(-c2nc(-c3ccccc3)nc3c2CN(C(=O)Cc2ccccn2)CC3)cc1,5.6µM*
COc1ccc2c(CNCCc3cccs3)c(C(=O)O)n(Cc3ccccc3)c2c1,-4%
CSc1ccc(-c2nc(CN3CCCC(CO)C3)c(C)o2)cc1 (stereo not drawn),i
CN1CCC(N[C@H]2C[C@@H](Cc3cc(C(C)(C)C)on3)C2(C)C)CC1,5µM*
CCC(=O)N1C(C(=O)NCC2CCCO2)COC12CCC(C)CC2 (stereo not drawn),-6%
O=C(CC[C@H]1NC(=O)c2ccccc2NC1=O)NCCCc1nc2ccccc2[nH]1,-10%
O=C(Nc1ccc(Cl)cc1)c1cc2n(n1)CC(c1ccc3c(c1)OCO3)OC2 (stereo not drawn),i
Oc1ccc(-c2nc(C3CC3)nc3c2CCN(Cc2ccccc2)CC3)cc1,-8%
CCN1CCN(c2nc3c(s2)CN(Cc2ccco2)CC3)CC1,-10%
CN1[C@@H](CCC(=O)N2CCOCC2)CNC(=O)[C@@H]2[C@H]1CCN2Cc1ncc[nH]1,20%[44.1 µM]
CC(C)C(=O)N1CCC(O)(c2csc(CN3CCN(C)CC3)n2)CC1,12%[44.1 µM]
CC(=O)N1CCC2(CC1)OC(=O)C(C)=C2C(=O)Nc1ccccc1C(F)(F)F,14%
SMILES,Pf Dd2 growth
CN(C)C[C@@H]1CN(Cc2ccccc2)C[C@H]1NC(=O)c1cn(C)cn1,4%
COC1CN(c2cccc(F)c2)C12CCN(C(=O)c1ccncc1)CC2 (stereo not drawn),i
O=C(Cc1ccc(Cl)cc1)NC1CCN(c2cc(-c3ccc(F)cc3)[nH]n2)CC1,i
O=C1CCN(C2CCCC2)CCCC(c2nc(-c3cccnc3)no2)CCN1 (stereo not drawn),0.71µM*
O=C(Cn1cccc1-c1nc(-c2ccc(F)cc2)no1)N1CCN(c2ccccc2F)CC1,i
O=C(CN1CCCc2nc(C3CC3)ncc2C1=O)NCc1cccnc1,33%
CCn1nccc1C(=O)N1CC(Oc2ccc(-c3nc(C)no3)cc2)C1,69%[5.79 µM]
CNS(=O)(=O)c1cc(-c2nnc(Nc3cc(C)ccc3C)c3ccccc23)ccc1C,5µM*
CCOc1ccccc1CNC(=O)c1cc2cn(C(C)C)cc2s1,-12%
CCCN1CCC2(Cc3ccccc3CN(C(=O)C(C)C)C2)C1 (stereo not drawn),8.9µM*
Cn1cnc(S(=O)(=O)N2CCC(Cc3nncn3CC3CC3)C2)c1 (stereo not drawn),-17%
NC(=O)CCC[C@H]1NC[C@@H]2C[C@H]1CN(Cc1ccccc1)C2,-24%
COc1ccc(-c2cc(-c3cccc(OC)c3OC)cn3cncc23)cc1,1µM*
CCC(C(=O)NC1CCN(c2cc(C(F)(F)F)nc(C)n2)CC1)c1ccccc1 (stereo not drawn),-13%
Cc1nc(CN2CCOc3c(O)cc(-c4nc5ccccc5s4)cc3C2)no1,-25%
CN(C(=O)c1ccc(F)cc1)C1CCCc2ccccc21 (stereo not drawn),i

# Source: PubChem (National Center for Advancing Translational Sciences (NCATS))
